# From PubChem BioAssay
# B2AR arrestin: agonists driving beta-arrestin recruitment to human beta2-adrenergic receptor. beta-arrestin recruitment to beta2AR, cell-based reporter. P07550. Potency, µM (top dose mostly 46.1 µM), without a hit: top-dose activation, actives largely listed as activators. 0.02% of 330,000 active; active = well fitted activation curve with a large enough effect; inconclusive = small, poorly fitted or top-dose-only effect;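 note: potency is the fitted concentration of half-maximal effect; 0% = DMSO controls and full agonism = EC100 isoproterenol or metaproterenol; nearly all actives have a fitted effect of over 65% in size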
# Target sequence (P07550 whole entry, looked up): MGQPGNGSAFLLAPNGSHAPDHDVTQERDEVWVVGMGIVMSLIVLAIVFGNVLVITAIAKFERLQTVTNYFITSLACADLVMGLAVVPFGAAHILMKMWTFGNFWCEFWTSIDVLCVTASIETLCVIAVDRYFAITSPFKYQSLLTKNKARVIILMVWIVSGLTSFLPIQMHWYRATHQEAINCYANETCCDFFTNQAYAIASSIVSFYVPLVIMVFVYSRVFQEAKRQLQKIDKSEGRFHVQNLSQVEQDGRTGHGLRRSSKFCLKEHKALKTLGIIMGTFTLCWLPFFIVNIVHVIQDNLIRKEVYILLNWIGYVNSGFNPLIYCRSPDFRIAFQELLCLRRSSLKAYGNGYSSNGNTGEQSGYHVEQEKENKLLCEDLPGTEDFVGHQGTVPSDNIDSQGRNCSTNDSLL
# D2 PAM-1: potentiates the human D2 dopamine receptor allosterically; P14416; 0.23% of 360,000 active; DiscoveRx D2 beta-arrestin cells, luminescence, 90 min; 100% = 57 uM dopamine signal; AID 624464; potentiation, % (concentration not given with the values); in the data active = potentiation above about 50%; inconclusive = mostly about 30% to 49%
#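 PathHunter D2 cells, attached overnight at 37 deg C, received compound in DMSO plus dopamine at EC20 (50 nM final) for 90 min at 37 deg C. Beta-arrestin recruitment was read as luminescence after 1 h with detection reagent at ambient temperature.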
# D2 PAM-2: positively modulates the human D2 dopamine receptor allosterically | P14416 | HEK293 T-REx D2, calcium flux, EC20 dopamine potentiation | potentiation, % at 10 µM | 0.34% of 340,000 active | AID 485347;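 active = potentiation over 3 SD above the plate norm, cut at about 30% in these data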; note: 0% is about no effect
#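 Tetracycline-induced HEK293 T-REx cells force-coupled to calcium signalling expressed D2; compounds were pin-added after a 10 s baseline, read kinetically 180 s, then an EC20 dopamine challenge followed with a further 180 s calcium read.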
# D2 ag-1: agonists of human D2 dopamine receptor (beta-arrestin); DiscoveRx PathHunter D2 beta-arrestin, luminescence, 90 min; 100% = 57 uM dopamine signal; activation, % (concentration not given with the values); 0.084% of 360,000 active; in the data active = activation above about 40%; inconclusive = between about 15% and that limit
#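 Agonist mode: compounds alone added to overnight-plated D2 PathHunter cells for 90 min at 37 C, with 57 uM final dopamine (EC100) defining full response. Beta-arrestin recruitment detected by chemiluminescent reagent, read after 1 h at ambient temperature.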
# D2 antagonist: antagonizes the human D2 dopamine receptor | HEK293 TREx D2 cells, calcium flux, dopamine EC80 | AID 485344 | inhibition, % at 10 µM | 2% of 340,000 active | P14416; in the data active = inhibition above about 30%; inactive = below that, where a call was filed; note: 0% is about no effect
#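 Compounds are added to dye-loaded, induced HEK293 T-REx cells coupled to calcium release via D2; after a 3 min kinetic read an EC80 dopamine stimulus is given and fluorescence is recorded for 3 more min.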
# D2 ag-2: D2 dopamine receptor (human) agonism; HEK293 T-REx D2 cells, calcium flux agonist mode; activation, % at 2 µM; AID 485358; 0.53% of 340,000 active;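 active = activation over 3 SD above normal in the single-dose calcium agonist read, cut at about 30% in these data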; note: 0% is about no effect
#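 Calcium-flux readout, 1 cycle/sec over 180 s following compound pin transfer, in inducible HEK293 Trex D2 cells (force-coupled); dopamine controls included. Positive calcium responses during this window marked compounds as potential agonists.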
# Numbers without * were called inactive; ? = inconclusive; . = no result shown; ! = a repeat was not active. Sampled rows, rich in hits. Any-hit rate of the full collection: about 2.4%.
SMILES,B2AR arrestin,D2 PAM-1,D2 PAM-2,D2 ag-1,D2 antagonist,D2 ag-2
CC1CCN(Cc2c(C(=O)N/N=C/c3cc(Cl)ccc3O)nnn2-c2nonc2N)CC1,-1%,1,30*,-9,0,3
COCCNc1nc(-c2cc3ccccc3o2)cs1,0%,-10,-14,-2,38*,-1
C=CCc1cc(Cl)ccc1OCCN(C)C,0%,-14,-15,-1,53*,1
Cn1c(=O)oc2cc(NC(=O)CCl)ccc21,1%,-1,-5,2,32*,0
CN(C)S(=O)(=O)c1cccc(NC(=O)CNCC2CCCCC2)c1,0%,-21,-24,4,55*,0
CCOC(=O)N1CCN(C(=O)c2ccc3ccccc3c2)CC1,0%,3,-4,-4,-1,0
C=CCc1ccccc1OCC(O)CN1CCN(c2ccccc2)CC1 (centres undefined),.,.,-22,.,.,-4
COCc1cc(C)n(CC(=O)N2CCCC2)c(=O)c1C#N,0%,-5,-4,2,31*,2
Cc1ccc(Cl)c(OCCN2CCc3ccccc3C2)c1,-1%,-6,-16,-2,66*,2
CC1(C)S[C@@H]2[C@H](NC(=O)Cc3ccccc3)C(=O)N2[C@H]1C(=O)O,0%,-12,6,-3,33*!,1
CCC1COCCS(=O)(=O)N1Cc1cccc(Cl)c1 (centres undefined),0%,-5,4,-2,47*,0
COc1cc(CN(C)C(=O)C(=O)c2c[nH]c3ccccc23)ccc1O,.,-19,.,-1,.,.
C=CCN(CC=C)Cc1cc(=O)oc2cc(OC)ccc12,.,1,.,9,.,.
N/C(=N\OC(=O)c1cccs1)c1cccc([N+](=O)[O-])c1,0%,69*,4,42*,-7,1
c1ccc(N2CCN(Cc3ccc4c(c3)OCO4)CC2)nc1,.,91*,.,65*,.,.
O=C(c1cccs1)N1CCN=C1SCc1ccccc1F,0%,-4,-21,-1,-8,33*
COc1ccc(-n2cc(-c3ccccc3)c3c(N4CCOCC4)ncnc32)cc1,0%,62*,5,?,-6,0
O=c1c2ccccc2n2cnnc2n1-c1ccccc1,0%,3,2,0,6,0
Cc1cc(NC(=O)CCSc2nc(-c3ccco3)cc(C(F)(F)F)n2)no1,0%,0,1,-3,-15,-1
CC(=O)Nc1ccc(NC(=O)c2ccc(CN3CCc4ccccc4C3)cc2)cc1,0%,-40,-17,2,22,0
CN1C(=O)/C(=C\c2ccc(OC(=O)c3ccco3)cc2)SC1=S,0%,-8,10,-4,48*,1
CCOC(=O)C1CCCN(Cc2ccccc2OCC)C1 (centres undefined),0%,-10,-10,-3,6,0
O=C(CN(c1ccc(Cl)c(C(F)(F)F)c1)S(=O)(=O)c1ccccc1)N1CCOCC1,0%,-8,1,-4,35*,1
COc1ccc(-n2c(SCC(=O)Nc3ccc(C(N)=O)cc3)nc3c([nH]c4ccccc43)c2=O)cc1OC,5%,-3,2,1,9,0
Cc1nc(SCC(=O)NC2CCCCC2)[nH]c(=O)c1C,0%,0,6,-4,15,0
Cc1oc(-c2ccccc2F)nc1CS(=O)(=O)CC(=O)NCCCN1CCN(C)CC1,0%,-8,0,-1,10,1
CCc1cc(C(=O)N2CCCC(C(=O)c3ccc(Cl)cc3)C2)no1 (centres undefined),0%,-9,-2,-2,-4,0
